# From PubChem BioAssay AID1159580 (chemical genetic matrix, 2015)
# “And” between values parts separate entries of the source, which are not always exact repeats. Identical values can stand only once. Out of some 5,500 compounds screened, about 2,000 (36%) were called active. Another 18% or so got no clear call; they are omitted. Rule as the data show it: active = normalized growth mostly below about 0.91 (no sharp cut-off); inconclusive = no clear call, values can overlap the other calls; inactive = mostly above about 0.92. This is one part of the list.
# Test: chemical genetic growth profiling, strain panel (AID 1159580);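 also: tested at 20 µM; growth read once vehicle control cultures reached saturation at 30 °C; 1 = growth at the plate median or of vehicle wells; lower values mean less growth of the strain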
# Conditions: S. cerevisiae deletion strains, growth OD
structure (smiles),measurement,setting,value
Cc1cc2cc3c(C)cc(=O)oc3c(C)c2o1,normalized growth,"locus YAL013W, strain DEP1, stronger effect = lower value",0.965 (inactive)
same,normalized growth,"locus YAL021C, strain ccr4, stronger effect = lower value",0.992 (inactive)
same,normalized growth,"locus YAL026C, strain drs2, stronger effect = lower value",0.949 (inactive)
same,normalized growth,"locus YAL030W, strain snc1, stronger effect = lower value",1.01 (inactive)
same,normalized growth,"locus YBL061C, strain skt5, stronger effect = lower value",0.997 (inactive)
same,normalized growth,"locus YBR009C, strain hhf1, stronger effect = lower value",0.937 (inactive)
same,normalized growth,"locus YBR021W, strain FUR4, stronger effect = lower value",1 (inactive)
same,normalized growth,"locus YBR023C, strain chs3, stronger effect = lower value",0.968 (inactive)
same,normalized growth,"locus YBR171W, strain sec66, stronger effect = lower value",0.959 (inactive)
same,normalized growth,"locus YBR229C, strain ROT2, stronger effect = lower value",0.967 (inactive)
same,normalized growth,"locus YBR231C, strain swc5, stronger effect = lower value",0.993 (inactive)
same,normalized growth,"locus YBR279W, strain paf1, stronger effect = lower value",0.949 (inactive)
same,normalized growth,"locus YCL011C, strain gbp2, stronger effect = lower value",0.955 (inactive)
same,normalized growth,"locus YCL016C, strain dcc1, stronger effect = lower value",0.939 (inactive)
same,normalized growth,"locus YCL029C, strain bik1, stronger effect = lower value",0.958 (inactive)
same,normalized growth,"locus YCL061C, strain MRC1, stronger effect = lower value",1 (inactive)
same,normalized growth,"locus YCL069W, strain vba3, stronger effect = lower value",0.955 (inactive)
same,normalized growth,"locus YCR088W, strain abp1, stronger effect = lower value",0.987 (inactive)
same,normalized growth,"locus YDL005C, strain med2, stronger effect = lower value",0.993 (inactive)
same,normalized growth,"locus YDL035C, strain GPR1, stronger effect = lower value",0.92 (inactive)
same,normalized growth,"locus YDL040C, strain nat1, stronger effect = lower value",1 (inactive)
same,normalized growth,"locus YDL074C, strain BRE1, stronger effect = lower value",0.832 (inactive)
same,normalized growth,"locus YDL101C, strain DUN1, stronger effect = lower value",0.933 (inactive)
same,normalized growth,"locus YDL134C, strain PPH21, stronger effect = lower value",0.951 (inactive)
same,normalized growth,"locus YDL185W, strain tfp1, stronger effect = lower value",0.958 (inactive)
same,normalized growth,"locus YDL192W, strain arf1, stronger effect = lower value",0.966 (inactive)
same,normalized growth,"locus YDR001C, strain nth1, stronger effect = lower value",0.984 (inactive)
same,normalized growth,"locus YDR069C, strain doa4, stronger effect = lower value",1.02 (inactive)
same,normalized growth,"locus YDR101C, strain arx1, stronger effect = lower value",0.951 (inactive)
same,normalized growth,"locus YDR137W, strain rgp1, stronger effect = lower value",1.03 (inactive)
same,normalized growth,"locus YDR150W, strain NUM1, stronger effect = lower value",0.993 (inactive)
same,normalized growth,"locus YDR159W, strain sac3, stronger effect = lower value",0.996 (inactive)
same,normalized growth,"locus YDR162C, strain NBP2, stronger effect = lower value",0.956 (inactive)
same,normalized growth,"locus YDR195W, strain ref2",1.28 [resistant] (active)
same,normalized growth,"locus YDR297W, strain sur2, stronger effect = lower value",1.01 (inactive)
same,normalized growth,"locus YDR318W, strain mcm21, stronger effect = lower value",0.94 (inactive)
same,normalized growth,"locus YDR334W, strain swr1, stronger effect = lower value",1 (inactive)
same,normalized growth,"locus YDR335W, strain msn5, stronger effect = lower value",1 (inactive)
same,normalized growth,"locus YDR388W, stronger effect = lower value",0.956 (inactive)
same,normalized growth,"locus YDR392W, strain spt3, stronger effect = lower value",0.875 (inactive)
same,normalized growth,"locus YDR502C, strain sam2, stronger effect = lower value",0.957 (inactive)
same,normalized growth,"locus YEL003W, strain gim4, stronger effect = lower value",0.972 (inactive)
same,normalized growth,"locus YEL037C, strain rad23, stronger effect = lower value",0.949 (inactive)
same,normalized growth,"locus YEL061C, strain CIN8 (second series), stronger effect = lower value",0.989 (inactive)
same,normalized growth,"locus YEL061C, strain CIN8, stronger effect = lower value",0.98 (inactive)
same,normalized growth,"locus YER015W, strain faa2, stronger effect = lower value",0.981 (inactive)
same,normalized growth,"locus YER016W, strain bim1, stronger effect = lower value",1 (inactive)
same,normalized growth,"locus YER110C, stronger effect = lower value",0.969 (inactive)
same,normalized growth,"locus YER111C, strain swi4, stronger effect = lower value",0.991 (inactive)
same,normalized growth,"locus YER155C, strain BEM2 (second series), stronger effect = lower value",0.926 (inactive)
same,normalized growth,"locus YER155C, strain BEM2, stronger effect = lower value",0.982 (inactive)
same,normalized growth,"locus YER167W, strain BCK2, stronger effect = lower value",0.975 (inactive)
same,normalized growth,"locus YFR010W, strain ubp6, stronger effect = lower value",0.965 (inactive)
same,normalized growth,"locus YGL078C, strain dbp3, stronger effect = lower value",0.982 (inactive)
same,normalized growth,"locus YGL086W, strain mad1, stronger effect = lower value",0.973 (inactive)
same,normalized growth,"locus YGL167C, strain pmr1, stronger effect = lower value",1.01 (inactive)
same,normalized growth,"locus YGL173C, strain kem1, stronger effect = lower value",0.997 (inactive)
same,normalized growth,"locus YGL227W, strain vid30, stronger effect = lower value",0.999 (inactive)
same,normalized growth,"locus YGL240W, strain doc1, stronger effect = lower value",0.98 (inactive)
same,normalized growth,"locus YGL248W, strain PDE1, stronger effect = lower value",0.929 (inactive)
same,normalized growth,"locus YGL253W, strain hxk2, stronger effect = lower value",0.953 (inactive)
same,normalized growth,"locus YGR078C, strain PAC10, stronger effect = lower value",0.879 (inactive)
same,normalized growth,"locus YGR135W, strain pre9, stronger effect = lower value",0.905 (inactive)
same,normalized growth,"locus YGR229C, strain SMI1, stronger effect = lower value",0.867 (inactive)
same,normalized growth,"locus YGR252W, strain gcn5, stronger effect = lower value",0.917 (inactive)
same,normalized growth,"locus YHR013C, strain ard1, stronger effect = lower value",0.877 (inactive)
same,normalized growth,"locus YHR027C, strain rpn1, stronger effect = lower value",1 (inactive)
same,normalized growth,"locus YHR030C, strain SLT2, stronger effect = lower value",0.908 (active) and 0.94 (inactive)
same,normalized growth,"locus YHR079C, strain IRE1 (second series), stronger effect = lower value",0.981 (inactive)
same,normalized growth,"locus YHR079C, strain IRE1, stronger effect = lower value",0.948 (inactive)
same,normalized growth,"locus YHR094C, strain hxt1, stronger effect = lower value",0.992 (inactive)
same,normalized growth,"locus YHR129C, strain ARP1, stronger effect = lower value",0.967 (inactive)
same,normalized growth,"locus YHR142W, strain chs7, stronger effect = lower value",0.944 (inactive)
same,normalized growth,"locus YHR200W, strain rpn10, stronger effect = lower value",0.941 (inactive)
same,normalized growth,"locus YIL066C, strain RNR3, stronger effect = lower value",0.918 (inactive)
same,normalized growth,"locus YIL073C, strain SPO22, stronger effect = lower value",0.888 (inactive)
same,normalized growth,"locus YIL125W, strain kgd1, stronger effect = lower value",1 (inactive)
same,normalized growth,"locus YIR030C, strain dcg1, stronger effect = lower value",0.988 (inactive)
same,normalized growth,"locus YJL092W, strain hpr5, stronger effect = lower value",0.978 (inactive)
same,normalized growth,"locus YJL095W, strain BCK1 (second series), stronger effect = lower value",0.988 (inactive)
same,normalized growth,"locus YJL095W, strain BCK1, stronger effect = lower value",0.752 (active) and 0.891 (inactive)
same,normalized growth,"locus YJL115W, strain asf1, stronger effect = lower value",0.991 (inactive)
same,normalized growth,"locus YJL129C, strain trk1, stronger effect = lower value",1.02 (inactive)
same,normalized growth,"locus YJL134W, strain LCB3, stronger effect = lower value",0.977 (inactive)
same,normalized growth,"locus YJL154C, strain vps35, stronger effect = lower value",0.99 (inactive)
same,normalized growth,"locus YJL164C, strain tpk1, stronger effect = lower value",0.95 (inactive)
same,normalized growth,"locus YJL166W, strain qcr8, stronger effect = lower value",0.989 (inactive)
same,normalized growth,"locus YJL187C, strain SWE1 (second series), stronger effect = lower value",0.91 (inactive)
same,normalized growth,"locus YJR043C, strain POL32, stronger effect = lower value",0.89 (inactive)
same,normalized growth,"locus YJR066W, strain TOR1, stronger effect = lower value",0.89 (inactive)
same,normalized growth,"locus YJR075W, strain HOC1, stronger effect = lower value",0.946 (inactive)
